Screening results deposited in PubChem by several laboratories.
rCAG RNA binder = binds r(CAG) RNA repeats; r(CAG) RNA repeat, TO-PRO-1 dye displacement fluorescence; AID 651821; 370,000 compounds, 1.3% hits; inhibition, % at 3 µM;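 active = inhibition above the plate cutoff, the mean of all test compounds on that plate plus 3 SD, cut at about 35% in these data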;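 also: 0% = DMSO alone and 100% = 100 µM mitoxantrone as full dye displacement; higher means more dye released from RNA so lower well fluorescence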
MsrA inhibitor = inhibits bovine methionine sulfoxide reductase A. AID 651718. purified bovine MsrA, absorbance read-out. 360,000 compounds, 0.75% hits. inhibition, % at 15.5 µM; in the data active = inhibition above about 4.5%;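 also: 0% = vehicle wells with enzyme and 100% = reference inhibitor wells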
NadD block = NadD (S. aureus) enzyme inhibition | purified NadD enzyme, colorimetric absorbance read-out | inhibition, % at 20 µM | 360,000 compounds, 0.78% hits; in the data active = inhibition above about 26%
bovine MsrA act = activates bovine MsrA enzyme; purified bovine MsrA, absorbance read-out; activation, % at 10.6 µM; 360,000 compounds, 0.3% hits; AID 602163; in the data active = activation above about 7.5%;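 also: 0% = vehicle and 100% = reference activator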
rCAG binder conf = r(CAG) RNA repeat binding, confirmation; shares compounds with rCAG RNA binder; TO-PRO-1 dye displacement fluorescence; inhibition, % at 3 µM; 4,300 compounds, 70% hits; AID 652065;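 active = inhibition above a per-plate cutoff, the mean inhibition of sample wells plus 3 SD, cut at about 35% in these data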;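 also: loss of TO-PRO-1 fluorescence as compound displaces dye from 1x1 AA loop RNA; 0% = DMSO only wells and 100% = 100 µM mitoxantrone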
dCAG dye counter = counter-screen for rCAG RNA binders: DNA CAG dye complex inhibitors | shares compounds with rCAG RNA binder | 4,300 compounds, 94% hits | d(CAG) DNA oligo TO-PRO-1 dye displacement, fluorescence | inhibition, % at 3 µM | AID 652068;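 active = inhibition above its plate's cutoff, the mean test-well inhibition plus 3 SD, cut at about 4.8% in these data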;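 also: 0% = DNA dye mix with DMSO and 100% = 100 µM mitoxantrone; hits displace the dye from DNA and so lower well fluorescence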
DNA CAG DR = disrupts DNA CAG TO-PRO-1 complex in dose response; DNA CAG/GTC duplex TO-PRO-1 dye displacement fluorescence; 250 compounds, 20% hits; IC50, µM; shares compounds with rCAG RNA binder; AID 686960; in the data active = IC50 below about 10 µM
* hit, by the source's call; / = no result shown. In the library only some 2.7% were active in any assay of this set; here they are far more common.

SMILES	rCAG RNA binder	MsrA inhibitor	NadD block	bovine MsrA act	rCAG binder conf	dCAG dye counter	others
CCOc1ccc(-c2ccc(/C=C3/C(=N)N4C(C)=CSC4=NC3=O)o2)c([N+](=O)[O-])c1	49*	1	32*	-3	31	12*
CCCN(CCC)CCCNC(=O)c1nn(-c2cccc(OC)c2)c(=O)c2ccccc12	-3	-1	-10	-3	/	/
COc1ccc(C(=O)/C=C/c2cccc(OCc3ccccc3)c2)cc1CSCC(=O)O	60*	2	18	-8	83*	44*
O=C(NCc1ccccc1)c1ccc2c(=O)[nH]c3c(C(=O)NCC4CCCO4)sc(=S)n3c2c1 (stereo unspecified)	50*	1	10	-12	91*	66*
COc1ccc(N=[N+]([O-])c2ccc(OC)cc2)cc1	4	1	-1	-4	/	/
COc1ccc(C(=O)/C(=C/c2cccs2)c2nc3ccccc3o2)cc1	1	3	-4	-1	/	/
CN1CCN(CC(=O)Nc2ccccc2[N+](=O)[O-])CC1	0	0	0	-5	/	/
CCOc1ccc(-c2ccc(/C=C3/C(=N)N4C=CSC4=NC3=O)o2)c([N+](=O)[O-])c1	4	0	27	-4	/	/
Cc1ccc(S(=O)(=O)N(C)c2ccc(C(=O)NCC(c3ccco3)N(C)C)cc2)cc1 (stereo unspecified)	3	-1	0	-1	/	/
Cc1cc(NS(=O)(=O)c2ccc(NC(=O)c3cc(-c4ccccc4Cl)nc4ccccc34)cc2)no1	75*	0	19	-5	72*	39*
CN(c1ccccc1)S(=O)(=O)c1ccc(C(=O)Nc2nnc(-c3ccco3)o2)cc1	42*	2	11	-4	36*	13*
CSC1=NSC2=NC(=O)/C(=C\c3ccc(OC(=O)c4ccco4)cc3)C(=N)N12	38*	0	13	-4	43*	13*
CCOc1ccc(-c2ccc(NS(=O)(=O)c3cc([N+](=O)[O-])c(C)c([N+](=O)[O-])c3)cc2)nn1	68*	0	12	0	44*	14*
O=c1c2ccccc2nc(N/N=C/c2c(O)ccc3ccccc23)n1O	35*	2	18	-3	71*	30*
O=C(O)c1cccc(NC2=C(N3CCOCC3)C(=O)c3ccccc3C2=O)c1	2	-1	-2	-8	/	/
O=C(O)/C(=C\c1ccc(Cl)c([N+](=O)[O-])c1)c1ccc(S(=O)(=O)N2CCCCC2)s1	38*	0	20	-5	68*	29*
CC1(C(=O)NS(=O)(=O)c2ccccc2C(F)(F)F)CCN1C(=O)CC1CCCC1 (stereo unspecified)	9	0	-9	2	/	/
O=C1Nc2c(Cl)cc(Cl)cc2C12Nc1ccccc1S2 (stereo unspecified)	41*	-1	/	/	13	8.0*
Cc1cc(Cl)ccc1OCC(=O)Nc1ccccc1NS(=O)(=O)c1cccs1	42*	0	-6	-3	51*	11*
O=C(NNC(=O)c1ccccc1-c1ccccc1C(=O)O)c1ccccc1	0	0	0	-4	/	/
CC(NC(=O)Nc1ccc(Br)cc1)C(C)(C)C (stereo unspecified)	1	1	-8	-5	/	/
S=C1NC[C@H](c2ccccc2)N1CC1CCCCC1	-1	0	1	-1	/	/
COc1ccc(C(=O)NCc2ccco2)cc1S(=O)(=O)NC1CC1	3	0	-1	-3	/	/
O=C(O)COc1ccccc1/C=C1\SC(=Nc2ccc(F)cc2)N(c2ccc(F)cc2)C1=O	40*	2	4	-2	65*	24*
O=C(NC(Cc1ccccc1)C(=O)O)/C(=C/c1cccc([N+](=O)[O-])c1)NC(=O)c1cccc(Br)c1 (stereo unspecified)	48*	1	2	0	51*	16*
CCCc1cc(=O)oc2cc(C)cc(OCC(=O)N[C@@H](CSCc3ccccc3)C(=O)O)c12	62*	1	5	-1	50*	13*
O=C(Nc1nc2ccc(SC(F)F)cc2s1)c1ccc(NS(=O)(=O)c2ccc(F)c(F)c2)cc1	62*	1	17	-3	84*	66*
